Where “and” joins values, the source holds several entries; their conditions need not be identical. Identical values can stand only once. Inconclusive results are not listed. A call without a number means that no potency is given here. Unmarked numbers belong to inactive results. Calls of active or inactive are those of the source. The call rests on the fitted dose curve; in most records, active means well fitted curve in the direction sought with a large enough effect; inconclusive means small, poorly fitted or top-dose-only effect, or another doubt; inactive means no such curve, though single readings can be large; an effect the other way counts as inactive or inconclusive.
Tests used:
[1] = Viability qHTS for spleen associated tyrosine kinase inhibitor (SYKi) naive MV4-11 cells (AID 1963823); conditions: MV4-11 AML viability, CellTiter-Glo luminescence, 72 h; series mostly up to 45 µM; further: nearly all actives have a fitted effect of over 40% in size; further: potency means the concentration at half of the fitted maximal effect
How it was run: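 Read-out: CellTiter-Glo luminescence. Exposure: 72 hr, 37 C, 5% CO2, 95% humidity. Cells: MV4-11 without SYK inhibitor history, 500/well, qHTS format.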

[2] = Viability qHTS for spleen associated tyrosine kinase inhibitor (SYKi) drug resistant MV4-11 cells (AID 1963824); conditions: SYKi-resistant MV4-11 viability, CellTiter-Glo, 72 h; series mostly up to 45 µM; further: nearly all actives have a fitted effect of over 35% in size; further: potency means the concentration at half of the fitted maximal effect
How it was run: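 SYK inhibitor-resistant MV4-11 AML cells, 500 per well, added to predispensed compounds and incubated 72 hr at 37 C, 5% CO2. Viability measured by CellTiter-Glo luminescence after 10 min at room temperature.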

[3] = Quantitative highthroughput screen to assess conditional lethalithy of NOMO1 cells grown in RPMI1640 with untreated serum (RPMI+s) (AID 1963876); conditions: NOMO1 AML cells in RPMI+serum, CellTiter-Glo viability, 48 h; series mostly up to 45.8 µM; further: nearly all actives have a fitted effect of over 35% in size; further: potency means the concentration at half of the fitted maximal effect
How it was run: (§1)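 Each medium arm—HPLM with 10% dialyzed FBS, or RPMI1640 with 5 mM glucose and 10% untreated or dialyzed FBS—was screened against an 11-point, 3-fold compound titration for 48 h at 37 °C, with CellTiter-Glo luminescence as endpoint.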

[4] = Quantitative highthroughput screen to assess conditional lethalithy of NOMO1 cells grown in RPMI1640 with dialyzed fetal bovine serum (RPMI+ds) (AID 1963877); conditions: NOMO1 in RPMI+dialyzed FBS viability, ATP luminescence, 48 h; series mostly up to 45.8 µM; further: nearly all actives have a fitted effect of over 30% in size; further: potency means the concentration at half of the fitted maximal effect
How it was run: as §1

[5] = Quantitative highthroughput screen to assess conditional lethalithy of NOMO1 cells grown in Human Plasma-Like Medium with dialyzed fetal bovine serum (HPLM+ds) (AID 1963878); conditions: NOMO1 AML cells in HPLM+ds, CellTiter-Glo viability, 48 h; series mostly up to 45.8 µM; further: nearly all actives have a fitted effect of over 35% in size; further: potency means the concentration at half of the fitted maximal effect
How it was run: as §1

[6] = Quantitative highthroughput screen to assess conditional lethalithy of P12 Ichikawa cells grown in Human Plasma-Like Medium with dialyzed fetal bovine serum (HPLM+ds) (AID 1963879); conditions: ATP luminescence, 48 h; Potency: viability; series mostly up to 45.8 µM; further: nearly all actives have a fitted effect of over 35% in size; further: potency means the concentration at half of the fitted maximal effect
How it was run: as §1

[7] = Quantitative highthroughput screen to assess conditional lethalithy of SEM cells grown in Human Plasma-Like Medium with dialyzed fetal bovine serum (HPLM+ds) (AID 1963882); conditions: SEM B-ALL cells in HPLM+ds, CellTiter-Glo viability, 48 h; series mostly up to 45.8 µM; further: nearly all actives have a fitted effect of over 35% in size; further: potency means the concentration at half of the fitted maximal effect
How it was run: as §1

[8] = Quantitative highthroughput screen to assess conditional lethalithy of SEM cells grown in RPMI1640 with unreated serum (RPMI+s) (AID 1963883); conditions: SEM B-ALL cells, CellTiter-Glo viability, 48 h; series mostly up to 45.8 µM; further: nearly all actives have a fitted effect of over 35% in size; further: potency means the concentration at half of the fitted maximal effect
How it was run: as §1

[9] = Quantitative highthroughput screen to assess conditional lethalithy of SEM cells grown in RPMI1640 with dialyzed fetal bovine serum (RPMI+ds) (AID 1963884); conditions: SEM B-ALL cells, RPMI+dialyzed FBS, CellTiter-Glo viability, 48 h; series mostly up to 45.8 µM; further: nearly all actives have a fitted effect of over 35% in size; further: potency means the concentration at half of the fitted maximal effect
How it was run: as §1

[10] = Quantitative highthroughput screen to assess conditional lethalithy of P12 Ichikawa cells grown in RPMI1640 with untreated serum (RPMI+s) (AID 1963881); conditions: ATP luminescence, 48 h; Potency: viability; series mostly up to 45.8 µM; further: nearly all actives have a fitted effect of over 35% in size; further: potency means the concentration at half of the fitted maximal effect
How it was run: as §1

[11] = Cellular viability qHTS for adrenocortical cancer (ACC) cell line NCI-H295R (AID 1963990); conditions: CellTiter-Glo ATP luminescence, 48 h; series mostly up to 46.1 µM; further: nearly all actives have a fitted effect of over 60% in size; further: potency means the concentration at half of the fitted maximal effect
How it was run: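 Viability of NCI-H295R after 48 h of treatment (final up to 46 uM) measured through cellular ATP luminescence.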

[12] = Cellular viability qHTS for adrenocortical cancer (ACC) cell line SW-13 (AID 1963989); conditions: SW-13 ACC cells viability, CellTiter-Glo, 48 h; activity (max response): active compounds read low; further: nearly all actives have a fitted effect of over 65% in size; further: potency means the concentration at half of the fitted maximal effect;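 on activity (max response): cells grown in serum-free medium with ITS supplement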
How it was run: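 Here, serum-free SW-13 cultures were dosed up to 46 uM. Following 48 h, ATP-dependent luminescence (CellTiter-Glo) reported viable cells, and logistic modeling produced IC50 values.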

[13] = Quantitative highthroughput screen to assess conditional lethalithy of P12 Ichikawa cells grown in RPMI1640 with dialyzed fetal bovine serum (RPMI+ds) (AID 1963880); conditions: ATP luminescence, 48 h; Potency: P12-Ichikawa viability; series mostly up to 45.8 µM; further: nearly all actives have a fitted effect of over 35% in size
How it was run: as §1

With `CC(=O)NC(C)c1ccc(Oc2ccc(OC(C)C)cc2)cc1` (centres undefined) the Potency [1] was 10.8 µM (active), the Potency [2] was 10.8 µM (active) and the Potency [3] was “inactive”. The Potency [4] was “inactive”, the Potency [5] was “inactive” and the Potency [6] was “inactive”. The Potency [7] was “inactive”, the Potency [8] was “inactive” and the Potency [9] was “inactive”.
With `CNCc1ccc(-c2[nH]c3cc(F)cc4c3c2CCNC4=O)cc1` the Potency [1] was 13 µM (active) and 16.6 µM (active), the Potency [2] was 20.6 µM (active) and 14.8 µM (active) and the Potency [3] was “inactive”. For the same molecule, the Potency [4] was “inactive”, the Potency [5] was “inactive” and the Potency [6] was “inactive”. For the same molecule, the Potency [10] was “inactive”, the Potency [7] was “inactive” and the Potency [9] was “inactive”. For the same molecule, the Potency [11] was “inactive”.
With `O=C(c1ccc(F)cc1)C1CCN(CCn2c(=O)[nH]c3ccccc3c2=O)CC1` the Potency [1] was “inactive”, the Potency [2] was 16.8 µM (active) and the Potency [3] was “inactive”. For the same molecule, the Potency [4] was “inactive”, the Potency [5] was “inactive” and the Potency [6] was “inactive”. The Potency [10] was “inactive”, the Potency [7] was “inactive” and the Potency [8] was “inactive”. The Potency [9] was “inactive”, the activity (max response) [12] was -13.7% and the Potency [11] was “inactive”.
For `Cc1nc(-c2ccc(OCC(C)C)c(C#N)c2)sc1C(=O)O`, the Potency [1] was “inactive”, the Potency [2] was “inactive” and the Potency [3] was “inactive”. The Potency [4] was “inactive”, the Potency [5] was “inactive” and the Potency [6] was “inactive”. For the same molecule, the Potency [10] was “inactive”, the Potency [7] was “inactive” and the Potency [8] was “inactive”. For the same molecule, the Potency [9] was “inactive”, the activity (max response) [12] was 5.55% and 8.19% and the Potency [11] was “inactive”.
For `Cc1ccc2c(=O)c3cccc(CC(=O)O)c3oc2c1C`, the Potency [1] was 2.95 µM (active), the Potency [2] was 0.934 µM (active) and the Potency [3] was “inactive”. For the same molecule, the Potency [4] was “inactive”, the Potency [5] was “inactive” and the Potency [6] was “inactive”. The Potency [13] was “inactive”, the activity (max response) [12] was -13.4% and the Potency [11] was “inactive”.
With `O=C(CCCCCCC(=O)Nc1ccccc1)NO` the Potency [1] was 1.64 µM (active) and 1.48 µM (active), the Potency [2] was 1.3 µM (active) and 1.18 µM (active) and the Potency [3] was 14.8 µM (active). The Potency [4] was 16.6 µM (active), the Potency [5] was 10.5 µM (active) and the Potency [6] was 4.18 µM (active). For the same molecule, the Potency [10] was 3.32 µM (active), the Potency [7] was 3.72 µM (active) and the Potency [8] was 3.72 µM (active). For the same molecule, the Potency [9] was 3.32 µM (active), the Potency [12] was 4.11 µM (active) and 3.16 µM (active) and the Potency [11] was 820 nM (active) and 1 µM (active).

— PubChem BioAssay (NCATS)
